# About 410 targets per protein were measured; listed, in parts, are those with the strongest signals and a random draw of the rest.
# Assays:
# Assay in all cases: glycan array binding signal (z-score within array); higher = stronger binding
# Settings in all cases: glycan notation: IUPAC condensed, linker removed
# [1] = target: Fuc(a1-2)Gal(b1-3)GlcNAc(b1-2)Man(a1-3)[Fuc(a1-2)Gal(b1-3)GlcNAc(b1-2)Man(a1-6)]Man(b1-4)GlcNAc(b1-4)[Fuc(a1-6)]GlcNAc
# Summary of the method: (§1)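 Glycan array data were curated from 3228 arrays in the Consortium for Functional Glycomics database and kept only where the protein sequence was available. Glycan names were converted to IUPAC-condensed notation, and columns mapping to the same glycan were averaged. The binding signal is a within-array Z-score, averaged across arrays of the same protein sequence at different concentrations or buffers and across linkers. Negative Z-scores can be read as non-binding.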
# [2] = target: Fuc(a1-2)Gal(b1-4)[Fuc(a1-3)]GlcNAc(b1-2)[Fuc(a1-2)Gal(b1-4)[Fuc(a1-3)]GlcNAc(b1-4)]Man(a1-3)[Fuc(a1-2)Gal(b1-4)[Fuc(a1-3)]GlcNAc(b1-2)Man(a1-6)]Man(b1-4)GlcNAc(b1-4)GlcNAc
# Summary of the method: as §1
# [3] = target: Fuc(a1-2)[Gal(a1-3)]Gal(b1-3)GalNAc
# Summary of the method: as §1
# [4] = target: Fuc(a1-2)[Gal(a1-3)]Gal(b1-4)GlcNAc(b1-6)GalNAc
# Summary of the method: as §1
# [5] = target: Fuc(a1-2)[GalNAc(a1-3)]Gal(b1-4)GlcNAc
# Summary of the method: as §1
# [6] = target: Fuc(a1-3)[GalNAc(b1-4)]GlcNAc
# Summary of the method: as §1
# [7] = target: Gal(a1-3)Gal(b1-3)GlcNAc(b1-6)GalNAc
# Summary of the method: as §1
# [8] = target: Gal(a1-3)Gal(b1-3)[Fuc(a1-4)]GlcNAc(b1-2)Man(a1-3)[Gal(a1-3)Gal(b1-3)[Fuc(a1-4)]GlcNAc(b1-2)Man(a1-6)]Man(b1-4)GlcNAc(b1-4)GlcNAc
# Summary of the method: as §1
# [9] = target: Gal(a1-3)Gal(b1-4)GlcNAc(b1-6)GalNAc
# Summary of the method: as §1
# [10] = target: Gal(a1-3)Gal(b1-4)[Fuc(a1-3)]GlcNAc
# Summary of the method: as §1
# [11] = target: Gal(a1-4)Gal(b1-4)GlcNAc(b1-2)Man(a1-3)[Gal(a1-4)Gal(b1-4)GlcNAc(b1-2)Man(a1-6)]Man(b1-4)GlcNAc(b1-4)GlcNAc
# Summary of the method: as §1
# [12] = target: Gal(b1-3)GalNAc(a1-3)[Fuc(a1-2)]Gal(b1-4)GlcNAc
# Summary of the method: as §1
# [13] = target: Gal(b1-3)GlcNAc(a1-6)Gal(b1-4)GlcNAc
# Summary of the method: as §1
# Gal(b1-4)Gal = target: Gal(b1-4)Gal
# Summary of the method: as §1
# Gal(b1-4)Glc = target: Gal(b1-4)Glc
# Summary of the method: as §1
# [14] = target: Gal(b1-4)GlcNAc(b1-2)[Gal(b1-4)GlcNAc(b1-4)]Man(a1-3)[GlcNAc(b1-4)][Gal(b1-4)GlcNAc(b1-2)Man(a1-6)]Man(b1-4)GlcNAc(b1-4)GlcNAc
# Summary of the method: as §1
# [15] = target: Gal(b1-4)GlcNAc(b1-3)Gal(b1-4)GlcNAc(b1-2)[Gal(b1-4)GlcNAc(b1-3)Gal(b1-4)GlcNAc(b1-6)]Man(a1-6)[Gal(b1-4)GlcNAc(b1-3)Gal(b1-4)GlcNAc(b1-2)Man(a1-3)]Man(b1-4)GlcNAc(b1-4)GlcNAc
# Summary of the method: as §1
# [16] = target: Gal(b1-4)GlcNAc(b1-6)GalNAc
# Summary of the method: as §1
# Gal3S4S(b1-4)GlcNAc = target: Gal3S4S(b1-4)GlcNAc
# Summary of the method: as §1
# Gal6S(b1-4)GlcNAc6S = target: Gal6S(b1-4)GlcNAc6S
# Summary of the method: as §1
# [17] = target: GalNAc(b1-3)Gal(a1-4)Gal(b1-4)GlcNAc(b1-3)Gal(b1-4)Glc
# Summary of the method: as §1
# [18] = target: GalNAc(b1-4)GlcNAc(b1-2)Man
# Summary of the method: as §1
# GlcA(b1-3)GlcNAc = target: GlcA(b1-3)GlcNAc
# Summary of the method: as §1
# [19] = target: GlcNAc(b1-2)[GlcNAc(b1-4)]Man(a1-3)[GlcNAc(b1-4)][GlcNAc(b1-2)Man(a1-6)]Man(b1-4)GlcNAc(b1-4)GlcNAc
# Summary of the method: as §1
# [20] = target: GlcNAc(b1-3)Gal(b1-4)GlcNAc(b1-2)Man(a1-3)[GlcNAc(b1-3)Gal(b1-4)GlcNAc(b1-2)Man(a1-6)]Man(b1-4)GlcNAc(b1-4)[Fuc(a1-6)]GlcNAc
# Summary of the method: as §1
# [21] = target: GlcNAc(b1-3)Gal(b1-4)GlcNAc(b1-2)[GlcNAc(b1-3)Gal(b1-4)GlcNAc(b1-6)]Man(a1-6)[GlcNAc(b1-3)Gal(b1-4)GlcNAc(b1-2)Man(a1-3)]Man(b1-4)GlcNAc(b1-4)GlcNAc
# Summary of the method: as §1
# [22] = target: GlcNAc(b1-3)Gal(b1-4)GlcNAc(b1-3)Gal(b1-4)GlcNAc(b1-2)Man(a1-3)[GlcNAc(b1-3)Gal(b1-4)GlcNAc(b1-3)Gal(b1-4)GlcNAc(b1-2)Man(a1-6)]Man(b1-4)GlcNAc(b1-4)GlcNAc
# Summary of the method: as §1
# [23] = target: GlcNAc(b1-3)Gal(b1-4)GlcNAc(b1-3)Gal(b1-4)GlcNAc(b1-2)Man(a1-3)[GlcNAc(b1-3)Gal(b1-4)GlcNAc(b1-3)Gal(b1-4)GlcNAc(b1-2)Man(a1-6)]Man(b1-4)GlcNAc(b1-4)[Fuc(a1-6)]GlcNAc
# Summary of the method: as §1
# [24] = target: GlcNAc(b1-3)Gal(b1-4)GlcNAc(b1-3)Gal(b1-4)GlcNAc(b1-3)Gal(b1-4)GlcNAc(b1-2)Man(a1-3)[GlcNAc(b1-3)Gal(b1-4)GlcNAc(b1-3)Gal(b1-4)GlcNAc(b1-3)Gal(b1-4)GlcNAc(b1-2)Man(a1-6)]Man(b1-4)GlcNAc(b1-4)[Fuc(a1-6)]GlcNAc
# Summary of the method: as §1
# [25] = target: GlcNAc(b1-4)GlcNAc(b1-4)GlcNAc
# Summary of the method: as §1
# [26] = target: Man(a1-2)Man(a1-6)[Man(a1-3)]Man(a1-6)[Man(a1-2)Man(a1-2)Man(a1-3)]Man
# Summary of the method: as §1
# [27] = target: Man(a1-3)[Man(a1-6)]Man(a1-6)[Man(a1-3)]Man
# Summary of the method: as §1
# [28] = target: Neu5Ac(a2-3)Gal(b1-3)GlcNAc(b1-3)Gal(b1-4)GlcNAc
# Summary of the method: as §1
# [29] = target: Neu5Ac(a2-3)Gal(b1-3)GlcNAc6S
# Summary of the method: as §1
# [30] = target: Neu5Ac(a2-3)Gal(b1-4)GlcNAc(b1-2)Man(a1-3)[Neu5Ac(a2-3)Gal(b1-4)GlcNAc(b1-2)Man(a1-6)]Man(b1-4)GlcNAc(b1-4)GlcNAc
# Summary of the method: as §1
# [31] = target: Neu5Ac(a2-3)Gal(b1-4)GlcNAc(b1-3)Gal(b1-4)GlcNAc(b1-3)GalNAc
# Summary of the method: as §1
# [32] = target: Neu5Ac(a2-3)Gal(b1-4)GlcNAc(b1-3)GalNAc
# Summary of the method: as §1
# [33] = target: Neu5Ac(a2-3)Gal(b1-4)GlcNAc(b1-6)[Gal(b1-3)]GalNAc
# Summary of the method: as §1
# [34] = target: Neu5Ac(a2-6)Gal(b1-4)GlcNAc(b1-2)Man(a1-6)[Gal(b1-4)GlcNAc(b1-2)Man(a1-3)]Man(b1-4)GlcNAc(b1-4)GlcNAc
# Summary of the method: as §1
# [35] = target: Neu5Ac(a2-6)Gal(b1-4)GlcNAc(b1-2)Man(a1-6)[GlcNAc(b1-2)Man(a1-3)]Man(b1-4)GlcNAc(b1-4)GlcNAc
# Summary of the method: as §1
# [36] = target: Neu5Ac(a2-8)Neu5Ac(a2-3)Gal(b1-3)GalNAc(b1-4)[Neu5Ac(a2-3)]Gal(b1-4)Glc
# Summary of the method: as §1
# [37] = target: Neu5Ac(a2-8)Neu5Ac(a2-3)Gal(b1-4)Glc
# Summary of the method: as §1
# [38] = target: Neu5Ac(a2-8)Neu5Ac(a2-8)Neu5Ac(a2-3)[Gal(b1-3)GalNAc(b1-4)]Gal(b1-4)Glc
# Summary of the method: as §1
# [39] = target: Neu5Ac(a2-8)Neu5Ac(a2-8)Neu5Ac(a2-3)[GalNAc(b1-4)]Gal(b1-4)Glc
# Summary of the method: as §1
# [40] = target: Neu5Gc(a2-3)Gal(b1-3)GlcNAc
# Summary of the method: as §1
# [41] = target: Neu5Gc(a2-8)Neu5Ac(a2-3)Gal(b1-4)GlcNAc
# Summary of the method: as §1
binder,measurement,setting,value
Lb MiSSP8 (Laccaria bicolor) (protein) MYFHTLFACATLMLITTAHASPTVINSLDSRKADLNGDVEARHAADWRRDSDWRRDSDWRRDSDWRRDSD,glycan array binding signal (z-score),[1],1.26
same,glycan array binding signal (z-score),[2],1.27
same,glycan array binding signal (z-score),[3],0.371
same,glycan array binding signal (z-score),[4],-0.53
same,glycan array binding signal (z-score),[5],-0.502
same,glycan array binding signal (z-score),[6],1.06
same,glycan array binding signal (z-score),[7],-0.806
same,glycan array binding signal (z-score),[8],1.55
same,glycan array binding signal (z-score),[9],-0.599
same,glycan array binding signal (z-score),[10],-0.488
same,glycan array binding signal (z-score),[11],10.8
same,glycan array binding signal (z-score),[12],-0.267
same,glycan array binding signal (z-score),[13],-0.136
same,glycan array binding signal (z-score),Gal(b1-4)Gal,-3.19
same,glycan array binding signal (z-score),Gal(b1-4)Glc,0.702
same,glycan array binding signal (z-score),[14],-0.274
same,glycan array binding signal (z-score),[15],2.86
same,glycan array binding signal (z-score),[16],-0.433
same,glycan array binding signal (z-score),Gal3S4S(b1-4)GlcNAc,-0.771
same,glycan array binding signal (z-score),Gal6S(b1-4)GlcNAc6S,-0.571
same,glycan array binding signal (z-score),[17],4.15
same,glycan array binding signal (z-score),[18],-0.744
same,glycan array binding signal (z-score),GlcA(b1-3)GlcNAc,3.78
same,glycan array binding signal (z-score),[19],-0.64
same,glycan array binding signal (z-score),[20],2.31
same,glycan array binding signal (z-score),[21],0.54
same,glycan array binding signal (z-score),[22],2.57
same,glycan array binding signal (z-score),[23],2.43
same,glycan array binding signal (z-score),[24],2.57
same,glycan array binding signal (z-score),[25],0.319
same,glycan array binding signal (z-score),[26],-0.578
same,glycan array binding signal (z-score),[27],2.36
same,glycan array binding signal (z-score),[28],-0.868
same,glycan array binding signal (z-score),[29],-0.226
same,glycan array binding signal (z-score),[30],-0.578
same,glycan array binding signal (z-score),[31],-0.343
same,glycan array binding signal (z-score),[32],-0.122
same,glycan array binding signal (z-score),[33],3.01
same,glycan array binding signal (z-score),[34],-0.606
same,glycan array binding signal (z-score),[35],-0.668
same,glycan array binding signal (z-score),[36],-0.336
same,glycan array binding signal (z-score),[37],-0.744
same,glycan array binding signal (z-score),[38],1.08
same,glycan array binding signal (z-score),[39],-0.82
same,glycan array binding signal (z-score),[40],-0.571
same,glycan array binding signal (z-score),[41],-0.958
